A number with no mark means an inactive call. The source made the active and inactive calls. Calls come from the whole dose curve; as a rule, active = well fitted curve in the direction sought with a large enough effect in the repeat runs; inconclusive = weak or mixed curves; inactive = flat fitted curve, though single readings scatter.
% is set by controls: 0 for no effect and ±100 for the full control effect.

The assay is described as follows: qHTS assay to test for compound auto fluorescence at 535 nm (green) in HepG2 cell free culture (AID 720686). To be noted: Cell-free medium, green autofluorescence 485/535 nm; series mostly up to 91.3 µM; fluorescence, % of fluorescein control: at the top concentration. An excerpt:
U.S. Tox21 Program National Center for Advancing Translational Sciences [NCATS] NIH Chemical Genomics Center [NCGC] U.S. Environmental Protection Agency [EPA] National Institutes of Environmental Health Sciences [NIEHS] National Toxicology Program [NTP] U.S. Food and Drug Administration [FDA] Tox21 Assay Overview: Compound auto fluorescence often interferes with screening of the compound library against various biological targets and signaling pathways. Some of these compounds may have fluorophoric properties. Such properties may interfere with the assay outputs resulting in false positives and/or negatives. To decrease such complications and ensure the compound activities are relevant in terms of biological response, the Tox21 10K compound library was screened for auto fluorescence. From the fluorophores used as reporter signals in our screening assays, the auto fluorescence equivalencies of compounds against three fluorophores have been evaluated: Triamterene, Fluorescein and Rose Bengal sodium for blue, green and red fluorescence, respectively. The fluorescence intensities were measured using Excitation/Emission wavelengths at 405/460nm, 485/535nm and 540/590nm for blue, green and red labels, respectively. This assay includes the green fluorescence data.
Tox21 Assay Protocol Summary: 5 uL of culture medium (MEM containing 10% FBS) per well was dispensed into black wall/clear bottom 1536-well plates using a Multidrop Combi Dispenser (ThermoFisher Scientific, Waltham, MA). After 23 nL compound or DMSO vehicle was transferred into assay plate by a pintool work station (Kalypsys, San Diego, CA), fluorescence intensities in the assay plates were measured by an Envision (PerkinElmer, Shelton, CT) plate reader using three labels for measuring blue, green and red fluorescence at […] 460, 535 and 590nm respectively.
For orientation: Quantitative high-throughput screening tests each substance at several concentrations.
Take `CCOC(=O)C(Cl)Cc1cc(-n2nc(C)n(C(F)F)c2=O)c(F)cc1Cl` (stereo not given): the “fluorescence, % of fluorescein control” value is -0.0529%.
Same read-out and setting: then `COc1cccc(C=O)c1`, with -0.0654%.
For `C=CC1(C)OC(=O)N(c2cc(Cl)cc(Cl)c2)C1=O` (stereo not given), the compound was classed as inactive.
For `COc1ccccc1OC`, the “fluorescence, % of fluorescein control” value was -0.0588%.
As to `CN1COCN(Cc2cnc(Cl)s2)/C1=N\[N+](=O)[O-]`, the “fluorescence, % of fluorescein control” value was 0.0374%.
As to `CC[C@@H](CO)NC(=O)[C@@H]1C=C2c3cccc4[nH]cc(c34)C[C@H]2N(C)C1`, the “fluorescence, % of fluorescein control” value was 0.194% [at 46 µM].
Same read-out and setting: as for `CC(Cc1ccccc1)NCCn1cnc2c1c(=O)n(C)c(=O)n2C` (stereo not given), the figure is -0.149%.
On the same count and under the same terms, then `CCN[C@@H](C)Cc1ccccc1`, with -0.0925% [at 95.7 µM].
With `C[C@H]1CCCC(=O)CCC/C=C/c2cc(O)cc(O)c2C(=O)O1`, the outcome was inactive.
For the compound `CCOC(=O)COc1ccc(Cl)cc1Cl`, the “fluorescence, % of fluorescein control” value is -0.0326%.
Turning to `CN(C)C1CCCCC1`, the “fluorescence, % of fluorescein control” value is -0.0176%.
Consider `Cn1c(CCCC(=O)O)nc2cc(N(CCCl)CCCl)ccc21`, for which the “fluorescence, % of fluorescein control” value was -0.0054% [at 46 µM].
On the same count and under the same terms, as for `CCN[C@@H](C)Cc1cccc(C(F)(F)F)c1`, the figure is 0.1%; as for `CN(C)CCc1c[nH]c2cccc(OP(=O)(O)O)c12`, 0.0298%.
Still for that read-out and setting: then `CCCCCCC1CCOC1=O` (stereo not given), with 0.0131%.
Regarding `CC(C)(C)c1cc(O)ccc1O`, the outcome was inactive.
With `O=C(NC(O)C(Cl)(Cl)Cl)NC(O)C(Cl)(Cl)Cl` (stereo not given), the “fluorescence, % of fluorescein control” value is -0.0065% [at 46 µM].
As to `NC(=O)CS(=O)C(c1ccccc1)c1ccccc1` (stereo not given), the “fluorescence, % of fluorescein control” value was -0.0045% [at 46 µM].
As to `C(COCC1CO1)OCC1CO1` (stereo not given), the “fluorescence, % of fluorescein control” value is 0.013%.
With `O=S1(=O)OCCO1`, the “fluorescence, % of fluorescein control” value is 0.0069% [at 95.7 µM].
As to `O=C(Cl)CCl`, the “fluorescence, % of fluorescein control” value was -0.0268%.
Consider `C#CCOC(=O)/C=C(C)/C=C/CC(C)CCCC(C)C` (stereo not given), for which the “fluorescence, % of fluorescein control” value was 0.004%.
Turning to `CCNc1nc(Cl)nc(NC(C)(C)C)n1`, the “fluorescence, % of fluorescein control” value was -0.0378%.
The same measure, in the same setting: as for `CCC(=O)c1ccc(Cl)cc1`, the figure is -0.0134%.
On to `NC1(c2ccccc2)CCCCC1`, for which the “fluorescence, % of fluorescein control” value was -0.0124%.
The same measure, in the same setting: as for `CCN[C@H](C)Cc1cccc(C(F)(F)F)c1`, the figure is 0.0792%.
Take `CCCCCCCCBr`: the “fluorescence, % of fluorescein control” value was 0.0297%.
In the case of `S=C=S`, the compound was called inactive.
Take `NC(=O)OCCCc1ccccc1`: the “fluorescence, % of fluorescein control” value was -0.0119% [at 46 µM].
Still for that read-out and setting: as for `CC(C)[C@]12CC(=O)[C@H](C)[C@H]1C2`, the figure is 0.001%; as for `NNC(N)=O`, -0.035% [at 95.7 µM]; as for `C=CC(=O)OCCN(C)C`, 0.0232%.
Still for that read-out and setting: as for `CC[C@H](O)C(C[C@H](C)N(C)C)(c1ccccc1)c1ccccc1`, the figure is 0.0651% [at 95.7 µM]; as for `CN1C(=O)COc2c(C(=O)NC3CN4CCC3CC4)cc(Cl)cc21` (stereo not given), -0.0376% [at 46 µM].
On the same count and under the same terms, then `CCC1(c2ccccc2)C(=O)N(COC)C(=O)N(COC)C1=O`, with -0.0733% [at 46 µM]; and `Oc1ccc(Cc2ccc(O)cc2)cc1`, with 0.006%; and `OCC(Cl)CCl` (stereo not given), with 0.0296%.
In the case of `N#CN=C1SCCN1Cc1ccc(Cl)nc1`, the “fluorescence, % of fluorescein control” value is -0.0851%.
Same read-out and setting: then `[O-][Br+2]([O-])O`, with -0.0228% [at 46 µM].
Take `C[C@H](N)C(=O)c1ccccc1`: the call was inactive.

Source of the values: PubChem BioAssay (Tox21).
